A selection: hits, their analogues and other compounds. The true share with any hit is near 13%.
Shiga inhibitor – blocks Shiga toxin action in Vero cells; Vero cells, Shiga toxin protein synthesis inhibition reporter; inhibition, % at 38.7 µM; 9.2% of 290,000 active; in the data active means inhibition mostly above about 28%, no sharp cut-off; inactive means mostly below about 43%
MARV entry inh – Marburg virus entry inhibition; 1.8% of 300,000 active; Marburg virus pseudotyped entry inhibition, cell reporter; AID 540276; Potency, µM (series often up to 37.8 µM), most hits filed as inhibitors; calls by dose curve; tested in HEK293 cells
Lassa entry inh – Lassa virus entry inhibition; Lassa virus pseudotype entry inhibition, cell reporter; Potency, µM (doses to about 37.9 µM), most hits filed as inhibitors; 1.2% of 300,000 active; calls by dose curve; tested in HEK293 cells; further: nearly all actives have a fitted effect of over 50% in size
Cycloheximide cs – affects cycloheximide protein synthesis inhibition readout, counter-screen | cell reporter, cycloheximide protein synthesis inhibition counterscreen | max response, % | 12% of 300,000 active | AID 2314; in the data active means max response mostly above about 13%, no sharp cut-off; inactive means mostly below about 14%; further: read at 38.3 µM for the half of the compounds with a filed dose
FMDV antiviral – antivirals against foot and mouth disease virus. 1.2% of 410,000 active. FMDV antiviral cell-based qHTS. AID 1159524. Potency, µM (top dose mostly 57.9 µM), most hits filed as inhibitors; calls by dose curve; tested in HEK293T cells; further: read-out not given here; nearly all actives have a fitted effect of over 45% in size
HCV inh – inhibitors of hepatitis C virus infection | 3.4% of 340,000 active | Huh7.5.1 HCVcc-Cre infection, luciferase reporter, 44 h | Potency, µM (series often up to 41.8 µM), most hits filed as inhibitors; active means well fitted inhibition curve with a large enough effect; inconclusive means small, poorly fitted or top-dose-only effect, or another doubt; inactive means no such curve, though single readings can be large or run the other way
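A cell-based infection assay in which seeded cells (1,000 per well) receive test compound after 4 h, are inoculated with HCVcc-Cre at approximately 0.5 moi, and are incubated 44 h before luminescence detection.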
Large screens that a line does not name were inactive.

CC(=O)Nc1nc(C(=O)O)cs1	MARV entry inh inconclusive
Cc1cccc(C2CC3(CC(C)(C)NC(=S)N3)Oc3cc(O)ccc32)c1 (configuration not stated)	MARV entry inh inconclusive, Lassa entry inh inconclusive, HCV inh 10µM
CCN(CC)C(=O)COC(=O)c1ccc(C)c(NC(=O)c2ccco2)c1	none
CC(=O)Nc1ccc2oc(-c3ccccc3)nc2c1	Shiga inhibitor 93, Cycloheximide cs 41 (no result: MARV entry inh, Lassa entry inh)
Cc1nn(C)c(=O)n1-c1ccc(OCc2ccccc2)cc1	Shiga inhibitor 89, Cycloheximide cs 44
COc1ccc(-c2n[nH]c(C)c2-c2cc(OC)ccc2O)cc1	none
CCSc1nnc(NC(=O)Nc2cccc(C)c2)s1	Shiga inhibitor 101, MARV entry inh inconclusive, Lassa entry inh inconclusive, Cycloheximide cs 38
COc1ccc(NC(=O)c2ccc3c(c2)OCO3)cc1[N+](=O)[O-]	Shiga inhibitor 60, Cycloheximide cs 31
COc1ccc(CNc2ccncc2)c(OC)c1OC	FMDV antiviral inconclusive (no result: Shiga inhibitor, Cycloheximide cs)
Cc1nc2cc(NC(=O)c3ccc([N+](=O)[O-])s3)ccc2s1	Shiga inhibitor 52, MARV entry inh inconclusive, Lassa entry inh inconclusive, Cycloheximide cs 34, HCV inh inconclusive
CCCNC(=O)c1ccc(CN2CCc3ccccc3C2)cc1	none
O=C(Cc1c[nH]c2ccccc12)N1CCc2ccccc21	Shiga inhibitor 86.9, Cycloheximide cs 30.3
Cc1ccccc1-c1noc(-c2cccs2)n1	Shiga inhibitor 87, MARV entry inh inconclusive, Cycloheximide cs 55
Cc1nc(SCc2c(F)cccc2Cl)n[nH]1	Cycloheximide cs 15
O=C(Nc1ccc(S(=O)(=O)N2CCc3ccccc32)cc1)C(F)(F)F	MARV entry inh inconclusive
COc1cccc(CNC(=O)C2CCN(S(=O)(=O)c3cccc4nonc34)CC2)c1	none
CCN1CCN(C(=O)c2cc(COc3ccc(C(C)=O)cc3OC)on2)CC1	Shiga inhibitor 75.0, MARV entry inh inconclusive, Lassa entry inh inconclusive, Cycloheximide cs 42.7
Cc1cc(C)cc(Nc2ncnc3nc[nH]c23)c1	Shiga inhibitor 41, MARV entry inh inconclusive, Lassa entry inh inconclusive, HCV inh inconclusive
CCn1ccnc1CN(C)Cc1cn(-c2cccc(C)c2)nc1-c1cccc(F)c1	HCV inh 3.5µM (no result: MARV entry inh, Lassa entry inh)
COc1cccc(CN2CC(C(=O)N3CCOCC3)CCC2=O)c1 (configuration not stated)	Shiga inhibitor 66, Cycloheximide cs 46 (no result: MARV entry inh, Lassa entry inh)
COc1cc(CCC(=O)NCc2ccc3c(c2)CCN3C(=O)c2ccccc2)cc(OC)c1OC	none (no result: Shiga inhibitor, MARV entry inh, Cycloheximide cs, HCV inh)
Cc1noc(C)c1COC(=O)c1cccc(S(=O)(=O)N2c3ccccc3CC2C)c1 (configuration not stated)	MARV entry inh inconclusive, Lassa entry inh inconclusive, FMDV antiviral inconclusive, HCV inh 11.2µM
CNC(=O)c1cc(C(=O)c2ccccc2C(F)(F)F)c[nH]1	none
O=C(N/N=C/c1ccccc1)NC1CCCCC1	Cycloheximide cs 30.7
Cc1ccc(/C=C/C(=O)OCC(=O)NC(=O)NCc2ccccc2)cc1	none (no result: Shiga inhibitor, MARV entry inh, Lassa entry inh, Cycloheximide cs)
Cc1ccccc1NC(=O)CCCCC(=O)Nc1ccccc1C	Lassa entry inh inconclusive (no result: Shiga inhibitor)
Cc1ccc(CNC(=O)c2cccn2-c2nnc(N3CCCC3)s2)cc1	none (no result: Shiga inhibitor, MARV entry inh, Cycloheximide cs, HCV inh)
CN(C)C=NC(=O)c1cc(C(=O)c2ccc(C(C)(C)C)cc2)c[nH]1	Shiga inhibitor 83, MARV entry inh inconclusive, Lassa entry inh 3.2µM, Cycloheximide cs 44
O=C(O)[C@@H]1CSC2(CCSC2)N1 (some centres not stated)	none (no result: Lassa entry inh, FMDV antiviral, HCV inh)
Cc1ccc(S(=O)(=O)NCCOc2nc(N3CCOCC3)nc(N3CCOCC3)n2)cc1	none
Cc1cc(NC(=O)C2CCN(S(=O)(=O)c3c(C)noc3C)CC2)ccc1Br	FMDV antiviral inconclusive
O=C(O)CCC(=O)Nc1cccc(-c2nc3ccccc3o2)c1	MARV entry inh inconclusive
CN(C)S(=O)(=O)c1cccc(-c2nnc(SCc3cc(Cl)cc4c3OCOC4)n2N)c1	FMDV antiviral inconclusive, HCV inh inconclusive
CCN(CC)c1ccc(/C=C/[N+](=O)[O-])cc1	MARV entry inh inconclusive, Lassa entry inh inconclusive, Cycloheximide cs 12, FMDV antiviral inconclusive
COc1ccc(CNCc2cn(-c3cccc(F)c3)nc2-c2ccc(C)o2)cc1	Cycloheximide cs 11, HCV inh 10µM (no result: MARV entry inh, Lassa entry inh)
Cc1cc(C)cc(NC(=O)CSc2oc(-c3ccco3)nc2S(=O)(=O)c2ccc(Cl)cc2)c1	MARV entry inh inconclusive (no result: Shiga inhibitor, Cycloheximide cs, HCV inh)
O=C(Nc1nnc(SCc2cc(=O)c3ccccc3[nH]2)s1)c1ccccc1	FMDV antiviral inconclusive (no result: Shiga inhibitor, MARV entry inh, Cycloheximide cs, HCV inh)
COc1ccc(OCc2nc(N)nc(Nc3ccccc3)n2)cc1	MARV entry inh inconclusive, Cycloheximide cs 21.3
O=C(CCC(=O)N1CCOc2ccccc21)NCCCc1ccccc1	none (no result: MARV entry inh, Lassa entry inh)
CCC1SC2=NC(C)=C(C(=O)OC)C(c3ccc(C(=O)OC)cc3)N2C1=O (configuration not stated)	none
Cn1c(SCc2ccccc2)nnc1-c1c[nH]c2ccccc12	Shiga inhibitor 48.2, Cycloheximide cs 20.6 (no result: MARV entry inh, Lassa entry inh)
CC(=O)c1cccc(S(=O)(=O)NCCCN2CCOCC2)c1	none (no result: Shiga inhibitor, MARV entry inh, Lassa entry inh, Cycloheximide cs)
Cc1ccc(NC(=O)CCc2c(C)nn(-c3ccc(N4CCOCC4)nn3)c2C)cc1C	Shiga inhibitor 50.4, Cycloheximide cs 20.1
Cc1nc(-c2ccc(NC(=O)c3ccc(Br)o3)cc2)cs1	Shiga inhibitor 114, MARV entry inh inconclusive, Lassa entry inh inconclusive, Cycloheximide cs 56, HCV inh inconclusive
O=c1cc(Nc2ccc3c(c2)OCCO3)[nH]c(=O)n1Cc1ccc(F)cc1	Shiga inhibitor 48.5, Cycloheximide cs 29.1 (no result: FMDV antiviral)
COCc1ccc(CN2CCCC(CO)(Cc3ccccc3)C2)o1 (configuration not stated)	none
O=C(O)CC1CCCC(c2ccccc2)C1=O (configuration not stated)	MARV entry inh inconclusive
COc1ccc(/C=C2\OC(=O)c3c(OC)cccc32)cc1OC	MARV entry inh inconclusive, Cycloheximide cs 37.7, HCV inh inconclusive
C=CCc1ccc(OCC(O)CN2CCN(Cc3ccc(Cl)cc3)CC2)c(OC)c1 (configuration not stated)	MARV entry inh 8.2µM, Lassa entry inh inconclusive, HCV inh inconclusive
Cc1ccc(NC(=O)c2cc([N+](=O)[O-])ccc2NCc2cccnc2)cc1	HCV inh inconclusive
CCCC(=O)Nc1cccc(-c2nc3cc(C)c(C)cc3o2)c1	Shiga inhibitor 84, MARV entry inh inconclusive, Cycloheximide cs 39, HCV inh inconclusive
COc1cc(CN(C)c2ncnc3sccc23)ccc1OC(F)F	MARV entry inh 2.82µM, FMDV antiviral inconclusive, HCV inh inconclusive
